From PubChem BioAssay AID1347044 (National Center for Advancing Translational Sciences (NCATS), 2019)
The campaign covered roughly 1,400 compounds. About 1,100 (79%) were called active. Roughly 20% stayed inconclusive and do not appear here. Calls come from the whole dose curve. So high a share suggests a set chosen from earlier hits. The list is a sample of the results.
Note: nearly all actives have a fitted effect of over 70% in size.
Potency is the fitted concentration of half-maximal effect.

These compounds were tested against Atrial natriuretic peptide receptor 1 (Homo sapiens) (UniProt P16066) (assay: Natriuretic polypeptide receptor (hNpr1) antagonism - Confirmation). Details: HEK293 hNpr1 cGMP GloSensor luminescence, ANP-stimulated.
Sequence of Atrial natriuretic peptide receptor 1 (Homo sapiens) (P16066 whole entry, looked up, the tested form may be a part): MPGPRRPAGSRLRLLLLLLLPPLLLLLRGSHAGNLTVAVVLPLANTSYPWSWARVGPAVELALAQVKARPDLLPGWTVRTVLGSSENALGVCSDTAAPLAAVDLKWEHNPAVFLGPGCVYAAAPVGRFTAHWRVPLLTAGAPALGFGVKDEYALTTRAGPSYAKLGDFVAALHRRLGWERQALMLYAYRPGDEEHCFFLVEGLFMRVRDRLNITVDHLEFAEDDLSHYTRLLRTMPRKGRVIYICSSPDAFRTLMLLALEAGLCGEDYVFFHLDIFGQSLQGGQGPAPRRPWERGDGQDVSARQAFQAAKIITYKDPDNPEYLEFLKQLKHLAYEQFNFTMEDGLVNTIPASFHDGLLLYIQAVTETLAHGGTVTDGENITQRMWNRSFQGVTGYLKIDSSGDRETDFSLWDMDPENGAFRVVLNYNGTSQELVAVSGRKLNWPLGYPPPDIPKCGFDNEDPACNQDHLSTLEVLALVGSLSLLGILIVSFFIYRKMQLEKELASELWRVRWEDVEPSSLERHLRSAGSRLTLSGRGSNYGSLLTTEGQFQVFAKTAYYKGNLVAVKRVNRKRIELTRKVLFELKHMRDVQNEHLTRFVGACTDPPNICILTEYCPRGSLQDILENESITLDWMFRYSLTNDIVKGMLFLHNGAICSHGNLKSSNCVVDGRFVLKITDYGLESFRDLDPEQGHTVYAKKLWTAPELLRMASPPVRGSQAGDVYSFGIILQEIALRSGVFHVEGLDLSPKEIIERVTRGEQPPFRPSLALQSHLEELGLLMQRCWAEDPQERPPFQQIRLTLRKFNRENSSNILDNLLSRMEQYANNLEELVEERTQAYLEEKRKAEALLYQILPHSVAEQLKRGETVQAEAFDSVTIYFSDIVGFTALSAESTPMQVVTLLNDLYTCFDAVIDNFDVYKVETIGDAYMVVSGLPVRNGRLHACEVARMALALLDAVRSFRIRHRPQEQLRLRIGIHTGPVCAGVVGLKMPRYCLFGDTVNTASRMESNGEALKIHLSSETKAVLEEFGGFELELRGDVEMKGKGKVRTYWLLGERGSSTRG
Method: In order to identify small molecular compounds that inhibit the hNpr1 receptor we developed a high-throughput assay to measure inhibition of the guanylate cyclase activity of the receptor. cGMP production was measured using a circular permutated Firefly luciferase (FLuc) enzyme functionally linked to the cGMP binding domain of human phosphodiesterase 5 (GloSensor technology pGS-40F, (Fan, F. et al. 2008). The cGMP-sensor was expressed in human embryonic kidney 293 (HEK-293) cells and FLuc activity was measured after stimulation with hNrp agonist peptide. hNrp agonists activates the receptor's associated guanylyl cyclase (GC) domain producing cGMP which then binds to the GloSensor resulting in FLuc activation, the enzymatic activity of which can be measured as bioluminescence with addition of luciferin substrate. A cytotoxicity counter-screen using the HEK-hNpr1-cGMP-sensor cells was also performed on the follow-up compounds. F. Fan, B. F. Binkowski, B. L. Butler, P. F. Stecha, M. K. Lewis, K. V. Wood, Novel genetically encoded biosensors using firefly luciferase. ACS Chem Biol 3, 346-351 (2008).
PROTOCOL TABLES (as described by Inglese J, Shamu CE and Guy RK. 2007) SEQUENCE No. (e.g., 1, 2, 3, etc.); PARAMETER (e.g., Cells, Incubation, Reagent, etc.); VALUE and DESCRIPTION. GLOSENSOR PROTOCOL 1. Cells. Seed 1500 HEK293 cGMP-sensor cells expressing hNpr1 per well in 4uL into Greiner 1536-well white/solid bottom high base, tissue culture-treated plates. 2. Incubation. Incubate plated cells at 37C in 5% CO2, 95% RH overnight. 3. Reagent. Add 1uL per well GloSensor reagent from Promega (2% final concentration) or CO2 independent media vehicle control to respective columns of Greiner 1536-well plates. 4. Incubation. Incubate plated cells at room temperature for 2 h, protect from light. 5. Compounds. Library compounds and A-71915 control added at 23 nL per well, transferred by Pin Tool. 6. Incubation. Incubate plated cells for 30 min. at room temperature, protect from light. 7. Detector. GloSensor baseline pre-read luminescence measured using CCD-based camera (Viewlux). 8. Compound. Add 1uL of hNppA peptide to 0.1 nM final concentration to stimulate hNpr1 or CO2 independent media as vehicle control. 9. Incubation. Incubate treated cells at room temperature for 20 min., protect from light. 10. Detector. GloSensor post-hNppA luminescence measured using CCD-based camera (Viewlux). NOTES (numbers refer to Sequence numbers above) 1. HEK293 cells expressing hNpr1 and GIP/pGS-40F grown to 85-95% confluence (48-72 h) in T175 culture flasks (CO2 independent media supplemented with 10% FBS, 1% Pen/Strep antibiotics and 1 ug/mL puromycin). Trypsinize and harvest cells from T175 culture flasks and filter through 40 um cell strainer. Cells counted with Invitrogen Countess (30,000,000 - 50,000,000 cells/flask). Cells diluted to a final concentration of 375 cells/uL in CO2 independent media and a Millipore multidrop used to dispense 1500 cells per well (4uL/well) into 13 1536-well Greiner White/Solid bottom, high base tissue-culture treated (TC) plates and one Aurora 1536-well Black/Clear bottom, low base, TC plate (for visual inspection of cell health throughout the duration of the assay). 2. Cells incubated overnight at ambient temperature, 24 h. at 37C in 95% RH incubator protected from light, covered with metal lid with gas-exchange holes. 3. […]
With `CCC(CC)c1cc([C@H]2CN3CC[C@H]2C[C@@H]3CNC(=O)NCc2ccccc2)nc(-c2ccncc2)n1` the Potency was 19.3 µM (active). With `COc1cc2c(cc1Oc1cccc(N(C)C)c1)NC(=O)C21CCN(Cc2ccccn2)CC1` the Potency was 21.7 µM (active). With `COc1cc2c(cc1Oc1cccc(N(C)C)c1)NC(=O)C21CCN(c2cnccn2)CC1` the Potency was 21.7 µM (active). In the case of `COc1cc2c(cc1Oc1cccc(N(C)C)c1)NC(=O)C21CCN(CCC(C)C)CC1`, the Potency is reported as 35.3 µM (active). `COc1cc2c(cc1OCc1ccncc1)NC(=O)C21CCN(c2ncc(F)cn2)CC1` was tested, and the Potency was 39.6 µM (active).
